Consider 33 compounds from PubChem BioAssay (EPA / NIEHS).

By AC50 is commonly meant the midpoint of the concentration-response curve, whichever way the signal moves.

Inconclusive results are not listed. The source made the active and inactive calls. The calls were made as follows, unless noted: active = hit-call score of the fitted dose curve at least 0.9, where 1 is the maximum; inactive = score below 0.9.

Sequence of CCAAT/enhancer-binding protein beta (Homo sapiens) (P17676 whole entry, looked up, the tested form may be a part): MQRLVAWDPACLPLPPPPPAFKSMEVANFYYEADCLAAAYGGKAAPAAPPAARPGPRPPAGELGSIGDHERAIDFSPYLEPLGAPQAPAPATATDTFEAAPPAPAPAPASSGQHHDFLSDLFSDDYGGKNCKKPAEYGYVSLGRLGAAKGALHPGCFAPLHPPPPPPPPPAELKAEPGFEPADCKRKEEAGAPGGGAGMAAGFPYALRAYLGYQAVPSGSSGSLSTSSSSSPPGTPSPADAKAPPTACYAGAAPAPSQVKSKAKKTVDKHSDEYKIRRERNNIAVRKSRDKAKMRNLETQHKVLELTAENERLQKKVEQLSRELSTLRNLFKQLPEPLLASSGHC

Tested on in one assay: not listed separately
The experiment in a line: ACEA_ER_80hr: ACEA Biosciences xCELLigence Real-Time Cell Analysis on Estrogen Receptor Agonism for Proliferation (AID 2282667; active = hit-call score of the fitted dose curve at least 0.9, where 1 is the maximum). The note with it: T47D proliferation, impedance (xCELLigence), 80 h. The essentials: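 Impedance readout (RT-CES) of T47D proliferation at 80 h post-dose; gain of signal vs DMSO baseline. Compounds: 8 conc, 1:4 serial, top 100 uM final, ≤0.5% DMSO; biological duplicate.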
In the case of `C[C@H]1O[C@@H](O[C@H]2[C@@H](O)C[C@H](O[C@H]3[C@@H](O)C[C@H](O[C@H]4CC[C@@]5(C)[C@H](CC[C@@H]6[C@@H]5CC[C@]5(C)[C@@H](C7=CC(=O)OC7)CC[C@]65O)C4)O[C@@H]3C)O[C@@H]2C)C[C@H](O)[C@@H]1O`, the call was inactive.

Take `Cc1ccccc1C(=O)Nc1cccc(OC(C)C)c1`: the call was inactive.

For the compound `Nc1ncc([N+](=O)[O-])s1`, the compound was classed as inactive.

In the case of `O=CC=O`, the call was inactive.

Regarding `Cl/C=C\C[N+]12CN3CN(CN(C3)C1)C2`, the result was inactive.

As to `Clc1ccc(C2(Cn3cncn3)CC(Br)CO2)c(Cl)c1` (centres undefined), the call was inactive.

Consider `O=C(Cc1ccccc1)c1ccccc1`, for which the outcome was inactive.

For `CC(=O)c1cc(C(C)(C)C)cc2c1CCC2(C)C`, the outcome was inactive.

`CC(Br)C(=O)O` (centres undefined): the compound was classed as inactive.

With `C=CCc1ccc(OC)cc1`, the result was inactive.

Regarding `CCOP(=S)(OCC)SCSP(=S)(OCC)OCC`, the call was inactive.

On to `Clc1ccc(COC(Cn2ccnc2)c2ccc(Cl)cc2Cl)cc1` (centres undefined), for which the result was inactive.

`O=C1C(Cl)=C(Cl)C(=O)c2ccccc21`: the call was inactive.

With `CCSC(C)CC1CC(=O)C(C(CC)=NOC/C=C/Cl)=C(O)C1` (centres undefined), the outcome was inactive.

On to `Nc1ccc(N=Nc2ccc(-c3ccc(N=Nc4c(S(=O)(=O)O)cc5cc(S(=O)(=O)O)c(N=Nc6ccccc6)c(O)c5c4N)cc3)cc2)c(N)c1`, for which the result was inactive.

Regarding `N#Cc1ccccn1`, the compound was classed as inactive.

With `CC(C)c1ccc(CO)cc1`, the result was inactive.

As for `COc1ccccc1OC`, the result was inactive.

Turning to `ClCc1cccnc1`, the result was inactive.

Regarding `CCOC(=O)Nc1cccc(OC(=O)Nc2ccccc2)c1`, the result was inactive.

In the case of `COc1ccc(C=O)cc1OC`, the AC50 is 15.7 µM (active).

Take `c1cc[c]([Hg][c]2ccccc2)cc1`: the outcome was inactive.

For `CC(=O)C(Cl)C(=O)N(C)C` (centres undefined), the AC50 is 0.272 µM (active).

As to `COc1cccc(C=O)c1`, the compound was called inactive.

Turning to `O=C(Cl)c1ccc(Cl)cc1`, the call was inactive.

`COS(=O)(=O)c1ccc(C)cc1`: the result was inactive.

With `O=C(CCl)CCl`, the compound was classed as inactive.

`C=CC(=O)N(C)C`: the call was inactive.

For the compound `Clc1nc(Cl)nc(Cl)n1`, the outcome was inactive.

Take `O=C(NCO)NCO`: the compound was classed as inactive.

In the case of `CCNc1nc(NC(C)(C)C)nc(SC)n1`, the compound was called inactive.

For the compound `CC(=[OH+])/C=C(/C)[O-].CC(=[OH+])/C=C(/C)[O-].CC(=[OH+])/C=C(/C)[O-].[Al]`, the outcome was inactive.

Regarding `Oc1ccc(-c2ccccc2)cc1`, the AC50 was 10.5 µM (active).

Tested on in a further assay: not listed separately
Description: ATG_CRE_CIS: Attagene CIS-FACTORIAL HepG2 Assay for human cAMP Responsive Element (CRE) binding protein 3 (AID 2282926). The note with it: HepG2 CRE cis-reporter, Attagene multiplexed mRNA; actives raise or lower the signal. The essentials:
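Readout: fluorescently labelled reporter transcripts resolved by capillary electrophoresis after RT-PCR, taken 24 h post-dosing in transfected HepG2. Endogenous transcription factor activity drives each cis-element reporter; gain or loss of signal fitted relative to DMSO control.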
For the compound `C[C@H]1O[C@@H](O[C@H]2[C@@H](O)C[C@H](O[C@H]3[C@@H](O)C[C@H](O[C@H]4CC[C@@]5(C)[C@H](CC[C@@H]6[C@@H]5CC[C@]5(C)[C@@H](C7=CC(=O)OC7)CC[C@]65O)C4)O[C@@H]3C)O[C@@H]2C)C[C@H](O)[C@@H]1O`, the outcome was inactive.

On to `Cc1ccccc1C(=O)Nc1cccc(OC(C)C)c1`, for which the compound was called inactive.

With `Nc1ncc([N+](=O)[O-])s1`, the compound was classed as inactive.

With `O=CC=O`, the compound was called inactive.

As for `Cl/C=C\C[N+]12CN3CN(CN(C3)C1)C2`, the compound was called inactive.

As for `Clc1ccc(C2(Cn3cncn3)CC(Br)CO2)c(Cl)c1` (centres undefined), the call was inactive.

For the compound `O=C(Cc1ccccc1)c1ccccc1`, the call was inactive.

As for `CC(=O)c1cc(C(C)(C)C)cc2c1CCC2(C)C`, the concentration at half-maximal activity (AC50) is 100 µM (active).

For the compound `CC(Br)C(=O)O` (centres undefined), the outcome was inactive.

For `C=CCc1ccc(OC)cc1`, the compound was classed as inactive.

Regarding `CCOP(=S)(OCC)SCSP(=S)(OCC)OCC`, the outcome was inactive.

As for `Clc1ccc(COC(Cn2ccnc2)c2ccc(Cl)cc2Cl)cc1` (centres undefined), the outcome was inactive.

For `O=C1C(Cl)=C(Cl)C(=O)c2ccccc21`, the outcome was inactive.

With `CCSC(C)CC1CC(=O)C(C(CC)=NOC/C=C/Cl)=C(O)C1` (centres undefined), the call was inactive.

Take `Nc1ccc(N=Nc2ccc(-c3ccc(N=Nc4c(S(=O)(=O)O)cc5cc(S(=O)(=O)O)c(N=Nc6ccccc6)c(O)c5c4N)cc3)cc2)c(N)c1`: the call was inactive.

As to `N#Cc1ccccn1`, the outcome was inactive.

Take `CC(C)c1ccc(CO)cc1`: the result was inactive.

In the case of `COc1ccccc1OC`, the result was inactive.

Consider `ClCc1cccnc1`, for which the AC50 is 57 µM (active).

Turning to `CCOC(=O)Nc1cccc(OC(=O)Nc2ccccc2)c1`, the compound was classed as inactive.

Take `COc1ccc(C=O)cc1OC`: the compound was classed as inactive.

As for `c1cc[c]([Hg][c]2ccccc2)cc1`, the AC50 is 22.6 µM (active).

Turning to `CC(=O)C(Cl)C(=O)N(C)C` (centres undefined), the outcome was inactive.

For the compound `COc1cccc(C=O)c1`, the compound was called inactive.

For `O=C(Cl)c1ccc(Cl)cc1`, the compound was called inactive.

`COS(=O)(=O)c1ccc(C)cc1`: the compound was called inactive.

Take `O=C(CCl)CCl`: the AC50 was 24.7 µM (active).

Take `C=CC(=O)N(C)C`: the compound was called inactive.

Consider `Clc1nc(Cl)nc(Cl)n1`, for which the result was inactive.

Take `O=C(NCO)NCO`: the outcome was inactive.

`CCNc1nc(NC(C)(C)C)nc(SC)n1`: the compound was called inactive.

As to `CC(=[OH+])/C=C(/C)[O-].CC(=[OH+])/C=C(/C)[O-].CC(=[OH+])/C=C(/C)[O-].[Al]`, the result was inactive.

`Oc1ccc(-c2ccccc2)cc1`: the compound was called inactive.

Another assay has as its target CCAAT/enhancer-binding protein beta (Homo sapiens) (UniProt P17676). Description: ATG_C_EBP_CIS: Attagene CIS-FACTORIAL HepG2 Assay for human CCAAT/Enhancer Binding Protein (C/EBP) beta (AID 2282927). Conditions: HepG2 Attagene cis-factorial transcription factor reporter; actives raise or lower the signal. The essentials:
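Endogenous C/EBPb-driven reporter transcripts measured in transfected human HepG2 cells at 24 h via RT-PCR and capillary electrophoresis of labelled fragments. Activity fitted in both directions relative to DMSO baseline.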
`C[C@H]1O[C@@H](O[C@H]2[C@@H](O)C[C@H](O[C@H]3[C@@H](O)C[C@H](O[C@H]4CC[C@@]5(C)[C@H](CC[C@@H]6[C@@H]5CC[C@]5(C)[C@@H](C7=CC(=O)OC7)CC[C@]65O)C4)O[C@@H]3C)O[C@@H]2C)C[C@H](O)[C@@H]1O`: the AC50 was 2.99 µM (active).

For `Cc1ccccc1C(=O)Nc1cccc(OC(C)C)c1`, the result was inactive.

As to `Nc1ncc([N+](=O)[O-])s1`, the outcome was inactive.

With `O=CC=O`, the outcome was inactive.

In the case of `Cl/C=C\C[N+]12CN3CN(CN(C3)C1)C2`, the outcome was inactive.

Regarding `Clc1ccc(C2(Cn3cncn3)CC(Br)CO2)c(Cl)c1` (centres undefined), the result was inactive.

For `O=C(Cc1ccccc1)c1ccccc1`, the outcome was inactive.

For the compound `CC(=O)c1cc(C(C)(C)C)cc2c1CCC2(C)C`, the AC50 was 159 µM (active).

Turning to `CC(Br)C(=O)O` (centres undefined), the result was inactive.

As for `C=CCc1ccc(OC)cc1`, the outcome was inactive.

For the compound `CCOP(=S)(OCC)SCSP(=S)(OCC)OCC`, the result was inactive.

Take `Clc1ccc(COC(Cn2ccnc2)c2ccc(Cl)cc2Cl)cc1` (centres undefined): the outcome was inactive.

Consider `O=C1C(Cl)=C(Cl)C(=O)c2ccccc21`, for which the result was inactive.

For `CCSC(C)CC1CC(=O)C(C(CC)=NOC/C=C/Cl)=C(O)C1` (centres undefined), the result was inactive.

Turning to `Nc1ccc(N=Nc2ccc(-c3ccc(N=Nc4c(S(=O)(=O)O)cc5cc(S(=O)(=O)O)c(N=Nc6ccccc6)c(O)c5c4N)cc3)cc2)c(N)c1`, the outcome was inactive.

Regarding `N#Cc1ccccn1`, the result was inactive.

Consider `CC(C)c1ccc(CO)cc1`, for which the result was inactive.

Regarding `COc1ccccc1OC`, the outcome was inactive.

With `ClCc1cccnc1`, the result was inactive.

Take `CCOC(=O)Nc1cccc(OC(=O)Nc2ccccc2)c1`: the outcome was inactive.

On to `COc1ccc(C=O)cc1OC`, for which the result was inactive.

Take `c1cc[c]([Hg][c]2ccccc2)cc1`: the AC50 was 21.3 µM (active).

In the case of `CC(=O)C(Cl)C(=O)N(C)C` (centres undefined), the result was inactive.

For `COc1cccc(C=O)c1`, the result was inactive.

On to `O=C(Cl)c1ccc(Cl)cc1`, for which the result was inactive.

On to `COS(=O)(=O)c1ccc(C)cc1`, for which the result was inactive.

As to `O=C(CCl)CCl`, the outcome was inactive.

For `C=CC(=O)N(C)C`, the outcome was inactive.

As to `Clc1nc(Cl)nc(Cl)n1`, the result was inactive.

Regarding `O=C(NCO)NCO`, the result was inactive.

Take `CCNc1nc(NC(C)(C)C)nc(SC)n1`: the result was inactive.

`CC(=[OH+])/C=C(/C)[O-].CC(=[OH+])/C=C(/C)[O-].CC(=[OH+])/C=C(/C)[O-].[Al]`: the outcome was inactive.

For the compound `Oc1ccc(-c2ccccc2)cc1`, the outcome was inactive.
